The campaign covered roughly 68,000 compounds. About 25 (0.04%) showed an effect of 50% or more. For the sample, strong results were picked, then their nearest neighbours and some compounds at random.

This experiment concerns the target T1, Methionyl-tRNA synthetase, putative (Leishmania donovani (strain BPK282A1)) (UniProt E9BF75).
T1 sequence (whole entry): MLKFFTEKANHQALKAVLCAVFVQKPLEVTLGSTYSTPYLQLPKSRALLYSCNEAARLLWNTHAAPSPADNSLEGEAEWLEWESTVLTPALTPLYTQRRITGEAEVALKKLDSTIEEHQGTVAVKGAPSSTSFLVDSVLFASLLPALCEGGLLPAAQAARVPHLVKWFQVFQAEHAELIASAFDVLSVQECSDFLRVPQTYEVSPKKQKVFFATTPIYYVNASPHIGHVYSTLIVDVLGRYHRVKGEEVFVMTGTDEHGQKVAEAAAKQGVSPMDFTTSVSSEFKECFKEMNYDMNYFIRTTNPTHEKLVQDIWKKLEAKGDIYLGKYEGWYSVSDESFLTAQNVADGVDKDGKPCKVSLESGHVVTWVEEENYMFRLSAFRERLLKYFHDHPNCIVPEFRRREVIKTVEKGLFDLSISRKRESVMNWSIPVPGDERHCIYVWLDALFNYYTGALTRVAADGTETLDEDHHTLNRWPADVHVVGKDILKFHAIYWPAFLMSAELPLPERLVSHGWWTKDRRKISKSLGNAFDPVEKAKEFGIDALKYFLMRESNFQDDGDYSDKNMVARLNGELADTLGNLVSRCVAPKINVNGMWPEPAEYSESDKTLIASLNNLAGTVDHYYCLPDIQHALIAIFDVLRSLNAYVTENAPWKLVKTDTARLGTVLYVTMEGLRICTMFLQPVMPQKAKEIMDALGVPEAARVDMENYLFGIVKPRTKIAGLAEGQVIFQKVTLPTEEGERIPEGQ
Put plainly: Leishmania donovani Methionine tRNA synthetase (LdMetRS):v6. Primary screen assay. In kind it is functional. More on the design: conc 80 nM, time 150 minutes.
Turning to `Cc1nc(CC(=O)N2c3ccccc3OCC2C)cs1` (stereo unspecified), the inhibition was 6.21%. Turning to `Cn1cc(CN2CCO[C@H]3C(Cn4cccn4)CC[C@@H]32)cn1` (stereo partly specified), the inhibition stood at 11.4%. As for `CO[C@@H]1CC[C@H]2[C@H]1OCCN2S(=O)(=O)c1cn(C)cn1`, the inhibition worked out at 7.3%. With `Cc1cccc(N2CC[C@@H]3[C@@H](CO[C@H]3CNC(=O)c3ccco3)C2)n1`, the inhibition stood at 13.1%.

As to `CN(C)C(=O)[C@@H]1CCO[C@@H]2CCN(CCOCc3ccccc3)C[C@H]21`, the inhibition came to 1.54%. In the case of `OCCCN(CCn1cncn1)c1ccccc1` it was 8.36%.

`CN(C)C(=O)NCc1cc2n(n1)CCN(C[C@H]1[C@@H]3CNC[C@@H]31)C2`: the inhibition is 12%. In the case of `O=C1NC(c2ccccc2)=N[C@@]12CC[C@@H]1CN(S(=O)(=O)C3CC3)C[C@@H]12` it was 6.19%; in that of `CNC(=O)[C@@H]1C[C@H]2CN(C(=O)c3ccco3)C[C@H]2N1C(C)C`, 14.5%.

As to `CNC(=O)[C@H]1C[C@@H]2CN(Cc3ccccc3)C[C@H]1O2`, the inhibition was 15.9%.

As for `c1cc2c(cc1CN1CC[C@H]3[C@H]1CCN3CC1CC1)OCO2`, the inhibition was 5%. As for `CCS(=O)(=O)N1C[C@H]2CCC[C@@]2(COc2ccccn2)C1`, the inhibition came out at 12.9%. The result for `CCCOc1cc(C)c2c(c1C)C[C@H]([C@H](C)C(=O)O)CC2` reads 2.26%; that for `Cc1cccc(CN2CC[C@H]3CO[C@H](CNC(=O)N(C)C)[C@H]3C2)c1`, 3.76%; that for `CO[C@H]1CN(Cc2ccccc2F)[C@@H]2CCCO[C@H]12`, 10.8%. As for `O=C(NCc1ccco1)[C@@]12CCO[C@@H]1CCN(Cc1ccccn1)C2`, the inhibition turned out to be 16.3%. On to `CNc1cc(-c2ccccc2CN)c2cc[nH]c2n1`, for which the inhibition is 23.4%. On to `O=C(N1CCCC(n2cncn2)C1)C1(c2ccc(Cl)cc2)CCC1` (stereo unspecified), for which the inhibition came to 15.4%. The result for `CCn1cnnc1CCNC(=O)CCNC(=O)c1ccccc1F` reads 17.3%. On to `Cc1ccc(C(=O)N2C[C@@H](N3CCN(C)CC3)[C@H]3OCCC[C@H]32)cn1`, for which the inhibition is 14.1%. For the compound `CCC(=O)N1CC[C@@H]2[C@H](CC1)N(Cc1cccc(C)n1)CCS2(=O)=O`, the inhibition was found to be 14.2%. As to `C1CC(CN2C[C@H]3CC[C@@H]2CN(Cc2nnc(C4CC4)o2)C3)C1`, the inhibition worked out at 9.96%. The result for `O=S(=O)(CCSc1nccn1C1CC1)c1ccccc1` reads -9.32%; that for `Cc1nc(C)n(CC2CCCN2Cc2nc(C)c3ccccc3n2)n1` (stereo unspecified), 57%; that for `O=C(C[C@@H]1COC[C@H]2CN(Cc3ccc(F)cc3)C[C@@H]12)N1CCCC1`, 13%. With `CNC(=O)[C@@H]1[C@@H](c2ccccc2)CN2CCN(Cc3ccco3)C[C@H]12`, the inhibition was 0.822%.

As to `Cc1cccnc1NC(=O)NCc1ccc(N2CCNC(=O)C2)cc1`, the inhibition turned out to be 50.6%. Consider `CNc1cc(-c2cccc(CN)c2)c2cc[nH]c2n1`, for which the inhibition was determined as 53%.

Take `c1ccc(N(CCn2cncn2)CC2CC2)cc1`: the inhibition is 11%. Turning to `Cc1ccnc(NCCNC(=O)CCNC(=O)c2ccccc2F)c1`, the inhibition was 34.8%. In the case of `CCN1C[C@H]2C3(CCN(C(C)=O)CC3)CC[C@@]2(C(=O)N(C)C)C1` it was 1.68%; in that of `COc1ccc(CN2CCO[C@H]3[C@H](OCCN4CCCC4)CC[C@@H]32)cc1`, 6.3%; in that of `NC(=O)N1CC[C@H]2CO[C@H](CNC(=O)c3ccnnc3)[C@H]2C1`, 15%. Take `Cc1cccc(C(=O)N2C[C@H]3CC[C@@H]2CN(S(=O)(=O)N(C)C)C3)n1`: the inhibition was 19.9%. The result for `CS(=O)(=O)N1C[C@@H]2COC[C@]2(C(=O)NCCc2cccs2)C1` reads 3.36%; that for `COCCN1C(=O)CC[C@]12CC[C@@H](NCc1nccs1)CC2`, 7.27%; that for `CC(C)CN1Cc2nc(N3CCC(O)CC3)ncc2C1=O`, 7.08%. The result for `Cc1noc(C)c1CN1CC[C@H]2OCC[C@@H](C(=O)NCC3CC3)[C@H]2C1` reads 14.8%.

In the case of `Cc1cccc2nc(C(=O)N3CCCC[C@]4(C)NC(=O)CC[C@H]34)cn12`, the inhibition amounted to 13.5%. On to `COCCN1C(=O)CC[C@@H]2[C@H]1CCN2C(=O)C1CCOCC1`, for which the inhibition came to 7.27%. For `Cc1cccc(C(=O)N2C[C@@H]3[C@H](CC(=O)NC(C)C)[C@@H]3C2)n1`, the inhibition stood at 6.67%.

In the case of `CCc1c(C(=O)N2C[C@H]3CC[C@@H]2CN(c2cnccn2)C3)csc1C`, the inhibition was found to be 13.4%. In the case of `N#Cc1cccc(C(=O)N2CC[C@H]3[C@H]2CCN3CC2CCOCC2)c1` it was 9.34%; in that of `Cc1oc(C(C)C)cc1C(=O)N1C[C@H]2CC[C@@H]1CN(c1ncccn1)C2`, 7.9%. `O=C(CCn1cc(Cl)cn1)N1C[C@@H]2CC[C@H](C1)N(Cc1ccccn1)C2`: the inhibition stood at 15.8%. In the case of `O=C(NCCc1ccccn1)[C@@]12CCO[C@@H]1CCN(c1ncccn1)C2` it was 18.5%; in that of `CCN1C[C@H]2[C@@H](C1)N(S(=O)(=O)c1ccccc1F)CC[C@H]2OC`, 18.4%; in that of `CC1CCN(c2ccc(C(=O)N3CCCC3c3nncn3C)cn2)CC1` (stereo unspecified), 4.75%. The result for `C=C1C(C)(C)[C@H]2CC[C@]1(C(=O)N1CCC(Cn3cc(CO)nn3)CC1)C2` reads 11.7%; that for `CCS(=O)(=O)N1CC[C@H]2O[C@H](c3nc(C)no3)CC[C@H]21`, 21%. In the case of `O=C(NC1CC1)[C@H]1CC[C@@H]2[C@@H](CCN2Cc2ccsc2)O1` it was 6.67%.

As usually defined, the inhibition is the drop in the measured response relative to a control, in per cent.

For the origin of these results see ChEMBL document CHEMBL3988442, “University of Dundee, Small-Polar-MMV Screening Library” (2021).
